From PubChem BioAssay come the findings set out here.

Structures are written as SMILES. A number with no mark means an inactive call.

A short description of this test: optical density shifts of acrAB sulA E. coli – strain DRC41, OD650, 48 h, E. coli filamentation inducer project, primary screen (AID 1152).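 Note: E. coli MC1000 strain DRC41 lacking acrAB efflux pump and sulA.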 To be noted: higher = more signal, called active from +8 up or from −8 down.
On to `C=C(/C(=C/C[C@H](OC(=O)c1ccncc1)c1ccc(OCCO)cc1)c1cnc2ccccc2c1)C(C)C`, for which the z-score was -0.592.
Under `Cc1cc2c(c(=O)o1)[C@H](O)[C@H]1O[C@H]1C2=O` stands -0.743; under `COC(=O)[C@@H]1CC[C@H](C)[C@@H](c2ccc(C)cc2)N1C(=O)c1ccc(C=NOC[C@@H](O)COCc2ccco2)cc1`, 1.06.
Under `CO[C@@H]1COC(=O)[C@H](C)NC(=O)[C@@H](C)COC(=O)CCC[C@H]1C` stands 0.298; under `CC(C)c1ccc(NN2C(C(O)c3ccc4c(c3)OCO4)C=CC3C(=O)N(c4ccccc4)C(=O)C32)cc1` (stereo not given), -0.481; under `CCOC(=O)[C@H](Cc1ccccc1)NC(=O)CCC1CC(OC(=O)NCc2ccc3c(c2)OCO3)CC2(CCCC(COC(=O)NCc3ccccc3)O2)O1` (stereo not given in full), 0.0722.
The value for `CC(C)(C)OC(=O)CC[C@]1(C(=O)NCc2ccccc2)N=C(c2ccc(OCCCO)cc2)O[C@H]1c1ccccc1` was 0.185; that for `Cc1ccc(C2CC=C(C(=O)O)CN2S(=O)(=O)c2ccc(C)cc2)cc1` (stereo not given) was -1.29.
With `CC[C@@H](c1ccccc1)n1c(=O)n2n(c1=O)[C@H]1[C@H](O)[C@@H]3O[C@@H]3C(=NOCC=C(C)CCC=C(C)C)[C@H]1CC2`, the z-score is -1.15.
The value for `CC(CCC(=O)OC[C@H]1O[C@H](C#Cc2ccccc2)C=C[C@@H]1Oc1ccc(C)cc1)=NOC[C@@H](O)COCc1ccco1` was 0.654.
